Laboratory results as given in PubChem BioAssay AID2130 (The Scripps Research Institute Molecular Screening Center, 2009).
Screen size: about 320,000 compounds; about 1,700 (0.53%) were called active. What follows is part of a selection rich in actives, with near analogues and random picks from the rest. A number with no mark means an inactive call.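 How the source made its calls: active means inhibition above the campaign mean of all compounds plus 3 SD (cut at about 26% in these data); inactive means the rest.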

biological target: Protein phosphatase methylesterase 1 (Homo sapiens) (UniProt Q9Y570); assay: PME-1 inhibitors via competitive probe labeling, primary screen, biochemical, fluorescence polarization, FP-Rh probe, HTS (AID 2130); conditions: recombinant PME-1, FP-Rh probe fluorescence polarization; at 5.9 µM; active compounds read high;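 further: competitive labeling of PME-1 active site by serine hydrolase directed probe; 0% = PME-1 with DMSO and 100% = wells lacking PME-1 enzyme; inhibitors block probe labeling so polarization falls and inhibition rises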
Sequence (Q9Y570 whole entry, looked up): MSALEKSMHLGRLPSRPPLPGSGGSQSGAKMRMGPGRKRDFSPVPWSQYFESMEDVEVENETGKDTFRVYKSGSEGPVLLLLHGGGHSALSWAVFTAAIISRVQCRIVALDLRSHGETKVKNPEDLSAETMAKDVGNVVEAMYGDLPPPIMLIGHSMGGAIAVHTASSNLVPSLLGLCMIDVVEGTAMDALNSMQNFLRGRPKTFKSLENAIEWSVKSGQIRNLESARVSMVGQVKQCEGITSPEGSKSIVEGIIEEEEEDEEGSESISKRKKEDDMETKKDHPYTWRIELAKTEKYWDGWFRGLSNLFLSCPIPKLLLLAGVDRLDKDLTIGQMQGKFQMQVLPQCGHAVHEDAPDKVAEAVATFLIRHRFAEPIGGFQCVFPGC

Q: For `CC(C)CCOc1ccc(C(=O)C[N+]2(C)CCOCC2)cc1`, which inhibition is on record?
A: The inhibition was 1.1%.

Q: For `CCCCN(CCCC)CCNC(=O)CN1C(=O)COc2ccc(S(=O)(=O)N3CCOCC3)cc21`, which inhibition is on record?
A: Its inhibition is -2.01%.

Q: `O=S(=O)(Nc1ccccc1Cl)c1cccc2nsnc12` was tested. Which inhibition did it give?
A: The inhibition was -1.38%.

Q: With `C=CCCC(=O)Nc1nc(C)c(-c2csc(Nc3ccc(Cl)cc3)n2)s1` as the compound, how does the inhibition read?
A: The inhibition was 28.8% (active).

Q: For `COc1ccc(Cn2nnc3c(=O)[nH]c(C4CCN(C(=O)c5ccccc5Cl)CC4)nc32)cc1`, which inhibition is on record?
A: The inhibition was 10.2%.

Q: For `Cc1ccc(Nc2nc(-c3ccc(O)cc3O)cs2)nc1`, which inhibition is on record?
A: The inhibition was 29% (active).

Q: Which inhibition does the source give for `Cc1ccc(NC(=O)Cc2nnc(SCC(=O)Nc3nncs3)n2C)cc1` here?
A: The inhibition was 5.14%.

Q: With `COc1ccc(N2C(=O)c3ccccc3NC2c2ccc(OC)c(CN3CCOCC3)c2)cc1` (stereo not given) as the compound, how does the inhibition read?
A: The inhibition was -3.55%.

Q: For `COCCN(C(=S)Nc1cccc(Cl)c1C)C(C)c1ccco1` (stereo not given), which inhibition is on record?
A: The inhibition was -13.2%.

Q: How did the inhibition turn out when `C/C=C/C(=O)Nc1ccc(N2CCN(c3ccc(C(F)(F)F)cn3)CC2)nc1` was run?
A: The inhibition was -7.12%.

Q: With `Cc1ccc(S(=O)(=O)n2cnc3ccccc32)c(C)c1` as the compound, how does the inhibition read?
A: The inhibition was -0.58%.

Q: For `CC(C)(C)C(=O)N(Cc1ccccc1)c1ccccn1`, which inhibition is on record?
A: Its inhibition is -3.74%.

Q: With `O=C(NCc1ccc(Cl)cc1)C1CCN(S(=O)(=O)c2cccs2)CC1` as the compound, how does the inhibition read?
A: Its inhibition is 11.3%.

Q: `CSCCC(NS(=O)(=O)/C=C/c1ccccc1)C(=O)N1CCC(C)CC1` (stereo not given) was tested. Which inhibition did it give?
A: Its inhibition is 6.82%.

Q: Which inhibition does the source give for `COc1cccc(/C=N/Nc2cc(C)nc(-c3ccccc3O)n2)c1O` here?
A: The inhibition was 23.9%.

Q: `O=c1[nH]cnc(O)c1C(c1ccc(F)cc1)c1c(O)nc[nH]c1=O` was tested. Which inhibition did it give?
A: Its inhibition is -2.73%.

Q: `CCN1CCN(C(=O)N[C@@H](C(=O)N[C@@H]2C(=O)N3C(C(=O)O)=C(CSc4nnnn4C)CS[C@H]23)c2ccc(O)cc2)C(=O)C1=O` was tested. Which inhibition did it give?
A: Its inhibition is 1.33%.

Q: With `O=S(=O)(c1cnccc1N1CCN(/N=C/c2ccc(Br)cc2)CC1)N1CCCCC1` as the compound, how does the inhibition read?
A: The inhibition was 1.2%.

Q: `CCc1ccccc1OCC(=O)Nc1ccc(C)c(S(=O)(=O)N2CCCCCC2)c1` was tested. Which inhibition did it give?
A: Its inhibition is -30.7%.

Q: How did the inhibition turn out when `CC(=O)N/C(=C/c1ccc(Cl)cc1)C(=O)NCCc1c[nH]c2ccccc12` was run?
A: The inhibition was 1.47%.

Q: Which inhibition does the source give for `COc1ccc(C(=O)CC(=O)C(=O)Nc2cc([N+](=O)[O-])ccc2OC)cc1` here?
A: Its inhibition is -2.97%.

Q: `CCc1nc2nc(C)c(NS(=O)(=O)c3ccc4c(c3)CCCC4)c(=O)n2[nH]1` was tested. Which inhibition did it give?
A: The inhibition was 3.49%.

Q: With `Cc1nc2ccccc2nc1N/N=C/c1ccc(O)cc1O` as the compound, how does the inhibition read?
A: Its inhibition is 36.9% (active).

Q: For `Cc1nc(NC(=O)c2cccc(Cl)c2)sc1-c1csc(Nc2cccc(Cl)c2)n1`, which inhibition is on record?
A: Its inhibition is 32.1% (active).

Q: How did the inhibition turn out when `Cc1nc(N=C(N)N)nc2c(C)cccc12` was run?
A: Its inhibition is -4.31%.

Q: For `Cc1cccc(N2CCN(Cc3nc(C4CC4)no3)CC2)n1`, which inhibition is on record?
A: Its inhibition is 0.08%.

Q: For `O=C(NCc1cccs1)C1CCN(S(=O)(=O)c2ccc3c(c2)OCCO3)CC1`, which inhibition is on record?
A: The inhibition was 10.8%.

Q: How did the inhibition turn out when `COc1ccc(CN2CCCC(C(=O)c3ccc(Cl)cc3)C2)cc1Cn1cncn1` (stereo not given) was run?
A: Its inhibition is 4.9%.

Q: For `COc1ccc(C(=O)Nc2ccccc2C(=O)N/N=C/c2ccc(O)c(OC)c2)cc1`, which inhibition is on record?
A: Its inhibition is 33.6% (active).

Q: How did the inhibition turn out when `CCCCC(=O)Nc1nc(C)c(-c2csc(Nc3ccc(Cl)cc3)n2)s1` was run?
A: Its inhibition is 16.9%.

Q: How did the inhibition turn out when `O=S(=O)(NCCc1ccc(Cl)cc1)c1cccs1` was run?
A: Its inhibition is 6.08%.

Q: Which inhibition does the source give for `Oc1ccc(N=Cc2sc3ccccc3c2Cl)cc1` here?
A: Its inhibition is 14.5%.

Q: `CC1CCC(CN2CCN=C2N(C)C)CC1` (stereo not given) was tested. Which inhibition did it give?
A: The inhibition was 0.76%.

Q: With `O=C(NCCCN1CCCCC1)C1CC(=O)N(CCc2ccccc2)C1` (stereo not given) as the compound, how does the inhibition read?
A: Its inhibition is 0.2%.

Q: `Cc1ccc(NS(=O)(=O)c2ccc(N/N=C/c3ccccc3OCC(=O)O)c([N+](=O)[O-])c2)c(C)c1` was tested. Which inhibition did it give?
A: The inhibition was 78.2% (active).

Q: For `O=C(O)c1ccccc1N=N/C(=N/Nc1cc(S(=O)(=O)O)ccc1O)c1ccccc1`, which inhibition is on record?
A: The inhibition was 13.7%.

Q: For `CCOC(=O)Cc1c(C)nc2c(C#N)c(C)nn2c1C`, which inhibition is on record?
A: Its inhibition is -0.83%.

Q: For `CCCc1cc(-c2nc(-c3ccc(C)cc3)cs2)ccn1`, which inhibition is on record?
A: The inhibition was -6.39%.

Q: Which inhibition does the source give for `CCCCCCC(=O)Nc1nc(C)c(-c2csc(Nc3cc(Cl)ccc3OC)n2)s1` here?
A: Its inhibition is 13.6%.

Q: For `COc1cc2ccccc2cc1C(=O)Nc1ccc(NC(=O)c2cccs2)cc1`, which inhibition is on record?
A: The inhibition was -34%.

Q: `FC(F)(F)c1nc(-c2ccccc2)ncc1-c1nnnn1-c1ccccc1` was tested. Which inhibition did it give?
A: Its inhibition is -1.36%.

Q: For `Cc1ccc2nc(SCC(=O)N3CCN(c4ccccc4)CC3)nc(=O)n2c1`, which inhibition is on record?
A: The inhibition was 11.8%.

Q: How did the inhibition turn out when `CCc1nnc(NC(=O)c2sc3nc(C)cc(COC)c3c2N)s1` was run?
A: Its inhibition is -5.69%.

Q: How did the inhibition turn out when `COc1cccc(NC(=O)NCCN2CCCCC2)c1` was run?
A: The inhibition was 0.47%.

Q: For `CCc1noc(C)c1C(=O)Nc1nc2ccc(OC)cc2s1`, which inhibition is on record?
A: The inhibition was 2.67%.

Q: Which inhibition does the source give for `CCOc1cc(/C=N/NC(=O)c2cc(-c3ccccc3)nc3ccccc23)ccc1O` here?
A: The inhibition was -7.58%.

Q: For `N#CCCN(C(=O)COC(=O)C1CCN(c2ccc(C(F)(F)F)cn2)CC1)c1ccc(F)cc1`, which inhibition is on record?
A: The inhibition was 1.79%.

Q: How did the inhibition turn out when `CCC(C)(C)N=C(NC#N)Nc1cccnc1` was run?
A: Its inhibition is -2.16%.

Q: For `COc1ccccc1N1CCN(C(=O)CCS(=O)(=O)c2ccc3c(c2)NC(=O)C(C)S3)CC1` (stereo not given), which inhibition is on record?
A: The inhibition was -1.07%.

Q: For `COc1ccccc1-c1c(C)nn2c(C)c(C(C)=O)cnc12`, which inhibition is on record?
A: The inhibition was -0.93%.

Q: Which inhibition does the source give for `O=C(NCc1cccs1)C1CCN(S(=O)(=O)c2ccc(Cl)cc2)CC1` here?
A: Its inhibition is 49.3% (active).

Q: Which inhibition does the source give for `CCOc1[nH]n(-c2ccc(Cl)cc2)c(=O)c1C=Nc1ccc(O)cc1` here?
A: The inhibition was 14.7%.

Q: Which inhibition does the source give for `CCOC(=O)c1nc(Nc2ccc(C(=O)OC)cc2)c2ccccc2n1` here?
A: Its inhibition is -3.8%.

Q: `Cc1ccc(-c2csc(-c3c[nH]c4ccccc34)n2)cc1` was tested. Which inhibition did it give?
A: Its inhibition is 27.5% (active).

Q: How did the inhibition turn out when `CC(=O)Nc1cccc(Nc2nc(-c3cccs3)nc3ccccc23)c1` was run?
A: The inhibition was -31.9%.

Q: For `CN(C)C(=O)c1ccc2c(c1)C1C3CCC(C3)C1C(c1ccccc1)N2` (stereo not given), which inhibition is on record?
A: The inhibition was 8.08%.

Q: With `COc1cccc(N2CCN(CC(=O)Nc3ccnn3C3CCCC3)CC2)c1` as the compound, how does the inhibition read?
A: The inhibition was 0.47%.

Q: Which inhibition does the source give for `COc1cnn(-c2ccc([N+](=O)[O-])cc2)c(=O)c1Cl` here?
A: Its inhibition is -4.7%.

Q: `COc1ccc(CC(NC(C)=O)C(=O)NC2CCN(C(=O)Nc3ccc(C#N)cc3)CC2)cc1OC` (stereo not given) was tested. Which inhibition did it give?
A: Its inhibition is 2.43%.

Q: For `CCc1nnc(NC(=O)c2cccc(S(=O)(=O)N(C)c3ccc(OC)cc3)c2)s1`, which inhibition is on record?
A: The inhibition was -0.95%.
